Assay outcomes deposited in PubChem by several laboratories.
Rows were chosen to be rich in hits. Some 4.1% of all compounds tested hit in one or more screens of this group.
NALP3 yeast inh – inhibitors of NALP3 inflammasome in yeast | AID 2825 | inhibition, % at 10 µM | 330,000 tested, 0.39% active | Yeast reconstituted NLRP3/ASC/caspase-1, beta-gal luminescence, 24 h;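 active means inhibition of 50% or more; inactive means inhibition below 50%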
tim10-1 inh – tim10-1 yeast growth inhibition | S. cerevisiae tim10-1 ts strain growth, BacTiter-Glo, 24 h | inhibition, % at 20 µM | 330,000 tested, 2.2% active | AID 463190;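 active means inhibition of at least 40%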;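 further: mutant grown at 25 °C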
TIM10 inh – growth inhibitors of TIM10 yeast strain | S. cerevisiae TIM10 strain growth, BacTiter-Glo luminescence, 24 h | inhibition, % at 10 µM | 330,000 tested, 1.4% active | AID 463195;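 active means inhibition of 40% or more at the single tested concentration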;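 further: wild-type TIM10 isogenic control strain grown at permissive 25 °C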
NALP1 yeast inh – inhibitors of NALP1 inflammasome in yeast; S. cerevisiae NALP1/ASC/caspase-1 growth, X-gal OD620, 72 h; inhibition, % at 10 µM; 280,000 tested, 0.61% active; AID 2071; in the data active means inhibition mostly above about 24%, no sharp cut-off; inactive means mostly below about 32%
PfHsp90 yeast 2 – inhibits growth of yeast expressing Plasmodium falciparum Hsp90 | S. cerevisiae expressing PfHsp90, BacTiter-Glo ATP, 48 h; yeast lacking PDR1 and PDR3 efflux regulators | inhibition, % at 9.4 µM | 310,000 tested, 0.32% active | AID 504621;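 active means every replicate shows inhibition above about 80%, whatever the replicate mean, limit read from the data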
tim23-1 inh – tim23-1 yeast growth inhibition; S. cerevisiae tim23-1 growth, BacTiter-Glo luminescence, 24 h; inhibition, % at 20 µM; 330,000 tested, 1.3% active;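 active means growth inhibition of the mutant yeast at or above 50%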;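 further: temperature-sensitive mutant grown at 25 °C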
tim10-1 confirm – confirmation of tim10-1 mutant yeast growth inhibitors. shares compounds with tim10-1 inh. S. cerevisiae tim10-1 ts strain growth, BacTiter-Glo, 24 h. inhibition, % at 20 µM. 7,400 tested, 56% active;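 active means inhibition of yeast growth at or above a set limit in either of two repeat tests at 20 µM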;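 further: tim10-1 mutant grown at permissive 25 °C to find synthetic lethal compounds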
Of the large screens only hits and unclear results are named; the others gave an inactive call (follow-up assays come after a bar, where shown).

CCOCc1c(C(=O)OCC(=O)Nc2ccccc2C(N)=O)oc2ccccc12	none (no result: NALP1 yeast inh)
COc1ccc(Cl)cc1NC(=S)NCCSc1ccc(C)cc1	tim10-1 inh 49 | tim10-1 confirm 40
O=C1C2C3C=CC(CO)(O3)C2C(=O)N1c1ccc(-c2ccccc2)cc1 (centres undefined)	tim10-1 inh 95 (no result: PfHsp90 yeast 2) | tim10-1 confirm 97
COc1ccc(OC)c(/C=C2\SC(N3CCCC(C)C3)=NC2=O)c1 (centres undefined)	tim10-1 inh 43.2 | tim10-1 confirm inactive
c1ccc(CN(CCN2CCOCC2)Cc2ccccc2)cc1	none (no result: NALP3 yeast inh, tim10-1 inh, TIM10 inh, NALP1 yeast inh, tim23-1 inh)
Cc1cccc(C)c1NC(=O)c1cc(-c2ccccn2)nc2ccccc12	tim10-1 inh 41 | tim10-1 confirm inactive
CCCCCC(=O)Nc1nc(C)c(-c2csc(Nc3ccc(Cl)cc3)n2)s1	tim10-1 inh 41 | tim10-1 confirm inactive
O=C(O)c1cccc(S(=O)(=O)Nc2cccc(S(=O)(=O)N3CCCC3)c2)c1	none (no result: NALP1 yeast inh)
Cc1cc(OCC(=O)Nc2ccncc2)cc(C)c1Cl	none
NS(=O)(=O)c1cc(C(=O)OCC(=O)Nc2ccc3c(c2)OCO3)ccc1Cl	none (no result: NALP1 yeast inh)
Cc1ccc(C)c(CSc2nnc([C@@H](N)C(C)C)o2)c1	tim10-1 inh 45 (no result: PfHsp90 yeast 2) | tim10-1 confirm 49
CCCc1cc(=O)oc2cc(C)cc(OCC(=O)N3CCC(C(=O)O)CC3)c12	none
Cc1cccc(NC2=C(NCCO)C(=O)c3ccccc3C2=O)c1	tim10-1 inh 42 | tim10-1 confirm 32
Clc1ccc(/C=C/c2nc(Cl)c(-c3ccc(Cl)cc3)c(Cl)n2)cc1	none
CC(NC(=O)Cc1cccs1)C(c1cccs1)N1CCN(c2ccccc2F)CC1 (centres undefined)	tim10-1 inh 45.6 | tim10-1 confirm 37.4
Cc1c(C(=O)NCC2COc3ccccc3O2)oc2ccc(S(=O)(=O)N3CCOCC3)cc12 (centres undefined)	tim10-1 inh 42 (no result: PfHsp90 yeast 2) | tim10-1 confirm inactive
O=C(NCCC1=CCCCC1)c1ccc(Cl)c(S(=O)(=O)Nc2ccccc2)c1	none
CCOc1cnn(-c2cc(Oc3ccc(C)cc3)ncn2)c(=O)c1Cl	none
CCN(CC)c1ccc(-c2nnc(SCC(=O)Nc3ccccc3C#N)n2-c2ccccc2)cc1	tim10-1 inh 42 | tim10-1 confirm inactive
COc1ccccc1NC(CC(=O)c1ccccc1)C(=O)OCC(=O)c1ccc(Br)cc1 (centres undefined)	tim10-1 inh 45 | tim10-1 confirm 37
CCC1CCC(N2CCN(c3cccc(OC)c3)CC2)CC1 (centres undefined)	none
COc1ccc(S(=O)(=O)N2CCCC(C(=O)NCc3cccnc3)C2)cc1OC (centres undefined)	none (no result: NALP1 yeast inh)
COC(=O)C1(Cc2cc(-c3ccccc3)no2)CCN(C(=O)OC(C)(C)C)CC1	tim10-1 inh 43 | tim10-1 confirm 34
CSc1nc(S(=O)(=O)c2ccc(C)cc2)c(Cl)s1	none (no result: PfHsp90 yeast 2)
Cc1ccc(S(=O)(=O)N2CCN(C(=O)COC(=O)CCOc3ccc(C(C)(C)C)cc3)CC2)cc1	tim10-1 inh 49 (no result: NALP1 yeast inh) | tim10-1 confirm inactive
Cc1ccc(C)c(N2CCN(S(=O)(=O)c3ccc4c(c3)NC(=O)CS4)CC2)c1	tim10-1 inh 46 | tim10-1 confirm inactive
Cc1ccc(N2C(=O)C3C4C=CC(CNC(=S)Nc5cccc(Cl)c5)(O4)C3C2=O)cc1 (centres undefined)	tim10-1 inh 44, PfHsp90 yeast 2 105 | tim10-1 confirm 50
O=C(O)c1ccc(-c2nc(-c3ccccc3)c(-c3cccs3)[nH]2)cc1	none (no result: NALP1 yeast inh)
Cc1cc(C)c(NC(=O)C2CCCN2CCC(C)C)c(C)c1 (centres undefined)	none
Cc1ccc(S(=O)(=O)NCC(c2ccco2)S(=O)(=O)c2ccccc2)cc1 (centres undefined)	tim10-1 inh 44 (no result: NALP1 yeast inh, PfHsp90 yeast 2) | tim10-1 confirm 33
Cc1cccc(C)c1NC(=S)NCCSc1ccc(Cl)cc1	tim10-1 inh 42 | tim10-1 confirm inactive
Cc1ccc(C(=O)O)cc1NC(=O)CSc1nnc(-c2ccccc2F)n1C1CCCCC1	none (no result: NALP1 yeast inh)
O=S(=O)(c1ccccc1)c1cnn(-c2ccccc2)c1-c1ccc(F)cc1	none
CC(=O)Nc1cc(C(F)(F)F)ccc1OCCOc1ccccc1	tim10-1 inh 47 (no result: NALP1 yeast inh) | tim10-1 confirm inactive
COc1ccc(-c2cn(-c3ccc(OC)cc3)c3[n+]2-c2ccccc2CC3)cc1	tim10-1 inh 53 | tim10-1 confirm 40
CC(=O)Oc1ccc(N(C(C)=O)S(=O)(=O)c2ccc(C)cc2C)c2ccccc12	none
Cc1nn(Cc2ccc(Cl)cc2)c(C)c1NC(=O)c1ccc([N+](=O)[O-])cc1	tim10-1 inh 53.2 | tim10-1 confirm 41.0
CNS(=O)(=O)c1cccc(C(=O)Nc2cccc(Cl)c2)c1	none
Cn1c(N/N=C/c2cccs2)nc2c1c(=O)n(Cc1ccccc1)c(=O)n2C	tim10-1 inh 40 | tim10-1 confirm inactive
CC(=O)Nc1cccc(C(=O)/C=C/c2ccc(C)cc2)c1	none
COCC(=O)N1CCC(Oc2ccc(C(=O)NC3Cc4ccccc4C3)cc2)CC1	none
CCCCC(=O)Nc1cc(C)c(NC(=O)c2ccco2)cn1	none
CCCCOc1cccc(C(=O)NC(=S)Nc2cccnc2)c1	tim10-1 inh 43 | tim10-1 confirm inactive
CCc1ccc(C(=O)COC(=O)CNC(=O)COc2ccccc2)cc1	tim10-1 inh 41.6 | tim10-1 confirm inactive
COc1cnc(-c2ccccn2)nc1Sc1ccccc1	tim10-1 inh 41.3 | tim10-1 confirm 42.7
CC(C)OCCCn1c(=S)[nH]c2ccc(N3CCOCC3)cc2c1=O	tim10-1 inh 45.4 (no result: PfHsp90 yeast 2) | tim10-1 confirm inactive
Nc1ccc(SC(F)(F)F)cc1C(=O)c1ccccc1	tim10-1 inh 50 | tim10-1 confirm inactive
COc1ccc(Br)c(C(=O)OCC(=O)N2CCC(Cc3ccccc3)CC2)c1	none (no result: NALP1 yeast inh)
Cc1cccc(N2CCN(C(=O)CSc3nc4ccccc4nc3N3CC(C)OC(C)C3)CC2)c1C (centres undefined)	none
CCO/N=C(\N)c1[nH]ncc1Br	none
CCOc1ccc(/C=C2\CCc3ccccc3C2=O)cc1	none
Cc1ccc2c(c1)-c1c(ssc1=S)C(C)(C)N2C(=O)CSC1=NCCS1	tim10-1 inh 43 | tim10-1 confirm 38
